Screening results: PubChem BioAssay, National Center for Advancing Translational Sciences (NCATS)
This is a sample that favours compounds with a hit; in the whole collection about 3.1% have one here.
uPA generation – cell surface uPA generation inhibition. cell surface uPA generation assay, qHTS. Potency, µM (titrated, usually from 38.3 µM), without a hit: at the top dose activity change, negative = inhibition, actives largely listed as inhibitors. 330,000 compounds, 0.31% hits. AID 540303; active = well fitted inhibition curve with a large enough effect; inconclusive = small, poorly fitted or top-dose-only effect; inactive = no such curve, though single readings can be large or run the other way; tested in mouse RAW 264.7 cells; also: potency is read from the fitted curve at half-maximal effect; % is scaled to controls: 0 for no effect and ±100 for the full control effect; nearly all actives have a fitted effect of over 55% in size
D3 antag – antagonists of human D3 dopamine receptor. AID 652054. P35462. 360,000 compounds, 2.5% hits. max response, negative = inhibition, %. D3R cells, DiscoveRx beta-arrestin luminescence, antagonist mode; stronger effect = lower value; in the data active = max response below about -50%; inconclusive = no clear call, values can overlap the other calls; also: % is scaled to controls: 0 for no effect and ±100 for the full control effect
Target sequence (P35462 whole entry, looked up): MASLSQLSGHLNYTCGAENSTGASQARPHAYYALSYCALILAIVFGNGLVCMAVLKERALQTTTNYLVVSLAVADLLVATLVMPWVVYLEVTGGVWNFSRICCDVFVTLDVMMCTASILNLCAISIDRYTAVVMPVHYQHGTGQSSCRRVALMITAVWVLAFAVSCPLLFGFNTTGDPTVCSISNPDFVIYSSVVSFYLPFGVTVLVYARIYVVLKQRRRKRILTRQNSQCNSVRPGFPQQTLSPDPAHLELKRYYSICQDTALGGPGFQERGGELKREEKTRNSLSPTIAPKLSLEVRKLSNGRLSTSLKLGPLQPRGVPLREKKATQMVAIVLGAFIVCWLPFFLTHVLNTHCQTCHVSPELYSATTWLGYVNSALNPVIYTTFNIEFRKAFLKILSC
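Cells plated overnight at 1500 cells/well, then exposed to library compounds with dopamine controls for 90 minutes at 37 degrees C. DiscoveRx reagent added for 30–60 minutes at room temperature; luminescence read, quantitative HTS format.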
RGS4 inh – blocks human RGS4-accelerated GTP hydrolysis. P49798. Transcreener GDP fluorescence polarization, RGS4-accelerated GTP hydrolysis. Potency, µM (highest dose often 114 µM), for the others: at the top dose activity change, negative = inhibition, most hits filed as inhibitors. 390,000 compounds, 0.039% hits; active = well fitted inhibition curve with a large enough effect; inconclusive = small, poorly fitted or top-dose-only effect; inactive = no such curve, though single readings can be large or run the other way; also: potency is read from the fitted curve at half-maximal effect; % is scaled to controls: 0 for no effect and ±100 for the full control effect; nearly all actives have a fitted effect of over 75% in size
Target sequence (P49798 whole entry, looked up): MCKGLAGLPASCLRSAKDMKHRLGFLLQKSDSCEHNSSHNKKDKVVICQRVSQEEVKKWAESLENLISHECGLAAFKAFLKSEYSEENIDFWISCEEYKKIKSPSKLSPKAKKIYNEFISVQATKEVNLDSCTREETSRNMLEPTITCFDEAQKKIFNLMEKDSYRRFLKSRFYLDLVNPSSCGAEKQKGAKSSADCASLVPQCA
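MLSMR compounds (23 nl, pin-transferred) preincubated 10 min at room temperature with a 500nM (2x) first reagent, then RGS4 at 900nM (2x) plus Transcreener GDP mix added; fluorescence polarization (620/688 nm) read before and after 90 min at 30 °C.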
D3 ag – D3 dopamine receptor (human) agonism | AID 652048 | P35462 | max activation, % | 410,000 compounds, 0.58% hits | D3R DiscoveRx beta-arrestin cells, luminescence, 90 min; in the data active = max activation above about 30%; also: 0% is about no effect
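Agonist mode: compounds and dopamine controls were applied to plated cells for 90 min at 37 degrees C after an overnight attachment at 1500 cells/well. Luminescent read-out followed 30 - 60 minutes at room temperature with DiscoveRx detection reagent.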
* = called active by the depositor; i = inactive; ? = inconclusive; nt = not tested or not shown; [ ] = remark or other dose.

SMILES | uPA generation | D3 antag | RGS4 inh | D3 ag
O=C(CSC(=S)N1CCOCC1)Nc1nc(-c2ccccc2)c(-c2ccccc2)o1 | -3% | -30 | -30% | 7
CCOc1ccccc1NC(=O)c1c(Br)cnn1C | -9% | 15 | 6% | 35*
CC(=O)Nc1ccc(NC(=O)c2cccc(Oc3ccccc3)c2)cc1 | nt | -51* | -30% | -16
CN1C/C(=C/c2cccnc2)C(=O)/C(=C/c2cccnc2)C1 | -5% | -55* | ? | -8
Cc1ccc2oc(-c3ccccc3)c(C(=O)O)c(=O)c2c1 | -4% | -53* | -1% | -2
Cc1ccc(NC(=O)c2ccc(F)c(S(=O)(=O)N3CCc4ccccc4C3)c2)cc1F | nt | nt | -12% | -1
CCC(C)NCCCOc1ccc(C)cc1OC (configuration not stated) | 2% | ? | 24% | -8
COC(=O)[C@@]1(Cc2ccccc2)[C@@H]2C(=CC(=O)[C@H]2CC(=O)C(=O)N(C)C)CN1C(=O)c1ccccc1 | 2.8µM* | -51* | -48% | -20
CCCN1CCC(C(=O)NC(c2ccc(F)cc2)c2ncccc2C)CC1 (configuration not stated) | nt | -57* | nt | -10
Cc1csc2cc(-c3cccc([N+](=O)[O-])c3)c(-c3cccc([N+](=O)[O-])c3)c[n+]12 | -6% | -61* | 1% | -23
N#Cc1ccc(C23CC4(C2)[C@H](CN(CC2CCCCC2)[C@@H]4c2ccccc2)C3c2ccc(Cl)nc2)cc1 (some centres not stated) | -9% | -72* | 4% | 17
Cc1ccc(C(=O)NCCc2cccs2)cc1 | 5µM* | 1 | 11%[11.4 µM] | -1
CCOC(=O)c1sc(NC(=S)NC(=O)CC(C)C)cc1C | -2% | -78* | -11%[11.4 µM] | 8
CC(=O)Oc1ccc(C(=O)Nc2ccccc2C(=O)N2CCCCC2)cc1 | 2% | -57* | -4% | -11
O=C(COC(=O)c1cccc2c1C(=O)c1ccccc1C2=O)NC1CCCCC1 | -5% | 67 | 10% | 2
O=C(CNC(=O)OCc1ccccc1)NCC(=O)Oc1ccc([N+](=O)[O-])cc1 | 1% | -3 | -14% | -8
CCCCCCCCCCCCC/C=C\[C@@H](O)[C@H](CO)NC(C)=O | nt | nt | i | nt
CCCN(C(=O)CCc1nc(-c2ccccc2F)no1)c1ccc(CC)cc1 | nt | nt | -1% | 0
Nc1cc([N+](=O)[O-])ccc1Nc1ccc(O)cc1 | ? | -55* | -3% | -6
O=c1cc(CO)oc(CN2CCN(c3cccc(C(F)(F)F)c3)CC2)c1O | -7% | -64* | 2% | 1
CCOC(=O)C(C)Sc1nc(-c2ccccn2)ncc1OC (configuration not stated) | -1% | -6 | -43% | -8
COc1c(C)c2c(c(O)c1C/C=C(\C)CCC(=O)OCCN1CCOCC1)C(=O)OC2 | nt | nt | nt | -11
CCc1ccc(CNCc2ccc(OCC(O)CN(C)Cc3ccccc3)cc2)nc1 (configuration not stated) | -9% | -54* | 27%[11.4 µM] | -13
CCc1ccc2c(CN3CCN(S(=O)(=O)c4ccccc4F)CC3)cc(=O)oc2c1 | -8% | 4 | -9% | -9
O=C(Nc1cccc2ccccc12)c1ccc([N+](=O)[O-])s1 | 11µM* | -26 | 11% | -1
SMILES | uPA generation | D3 antag | RGS4 inh | D3 ag
CCC(=O)NC1=C(Cl)C(=O)C(NC(=O)CC)=C(Cl)C1=O | 7% | -62* | -132% | 0
O=C(CSc1nc2c([nH]c3ccccc32)c(=O)n1-c1ccc(Cl)cc1)NC1CCCCC1 | nt | nt | 11% | 2
COc1ccc(C)cc1NC(=O)C1C2C=CC(C2)C1C(=O)O (configuration not stated) | -2% | -24 | 36% | -4
CC(C)(C)c1cc(-c2nc(N)nc(N)n2)c(O)c(C(C)(C)C)c1 | 7% | 0 | 21% | 48*
COc1cc(/C=N/Nc2nc3c(c(=O)n(C)c(=O)n3C)n2Cc2ccccc2)ccc1OC(=O)c1ccco1 | 8% | 57 | -4% | 66*
O=C1C(=C2CCc3ccccc32)Cc2ccccc21 | -11% | 3 | -1% | -6
Cc1nn(-c2ccccc2)c2sc(C(=O)NC3CCCCC3)cc12 | -1% | 2 | 12% | -10
Cc1ccc(C(=O)NCCC(C)C)cc1NC(=O)c1nsc2ccccc12 | nt | nt | 0% | 6
COc1ccc(-n2c(SCC(=O)Nc3nnc(C)s3)nc3c([nH]c4ccccc43)c2=O)cc1 | nt | nt | -21% | 5
CCS(=O)(=O)c1ncc(Cl)c(C(=O)Nc2ccc(S(=O)(=O)N(C)c3ccccc3)cc2)n1 | 2% | ? | ? | -34
Cc1cc(C)c(Cn2c3ccccc3c3cnn(CC(=O)NC4CCC(C)CC4)c(=O)c32)c(C)c1 (configuration not stated) | nt | nt | -13% | -7
COc1ccc(Cl)cc1C(=O)O/N=C(\N)c1ccccn1 | 10µM* | -14 | 4% | 8
Cc1cccc(C(=O)NC(=S)Nc2ccccc2C(F)(F)F)c1 | 3% | -29 | -49% | -1
COc1ccc2ccccc2c1-c1sc(Nc2ccccc2)n[n+]1-c1ccc(F)cc1 | ? | -80* | 14% | -62
CC1CCCN(CCOCCSc2ccccc2)C1 (configuration not stated) | -1% | -73* | 12% | -12
COCCCNCCOCCOc1ccc(C)cc1[N+](=O)[O-] | 2% | -54* | -33% | -4
CCOCCc1nn2c(=O)cc(COC(=O)c3ccc(NC(=O)C(C)(C)C)cc3)nc2s1 | nt | nt | 16% | 5
O=C1c2ccccc2C(=O)N1CCCc1cn(C[C@H]2CC[C@@H]([C@@H]3CC[C@H](Cn4cc(CCCN5C(=O)c6ccccc6C5=O)nn4)O3)O2)nn1 | 2% | 8 | 7% | 12
CCCCn1nnnc1C(c1cccc2ccccc12)N1CCN(C/C=C/c2ccccc2)CC1 (configuration not stated) | nt | -107* | nt | -13
COc1ccccc1CN1CCN(C(CC(C)C)c2nnnn2Cc2cccs2)CC1 (configuration not stated) | -5% | -63* | -32% | -16
COc1ccc(/C=C2\CCC(C3CCCC3)C2=O)cc1 (configuration not stated) | 2% | 16 | -7% | 0
O=C(c1ccc(Br)s1)N1CCN(S(=O)(=O)c2ccccc2)CC1 | 1% | -13 | 5% | -15
CC(C)c1ccccc1OCC(O)CN1CCN(S(=O)(=O)c2ccc([N+](=O)[O-])cc2)CC1 (configuration not stated) | -12% | -55* | 0% | -18
COc1ccccc1N1CCN(C(=O)C2CCN(C(=O)c3ccccc3Cl)CC2)CC1 | -3% | 0 | 13% | 11
O=C(NCCCN1CCN(Cc2ccccc2)CC1)C1CCN(c2nnc(-n3cccc3)s2)CC1 | 8% | 0 | -23% | -19
SMILES | uPA generation | D3 antag | RGS4 inh | D3 ag
CCOC(=O)C1(Cc2ccccc2C(F)(F)F)CCN(C(C)CCn2cccn2)CC1 (configuration not stated) | -7% | -50* | -9% | -26
COc1ccc(N2CCN(S(=O)(=O)CCNC(=O)COc3ccccc3F)CC2)cc1 | nt | nt | 6% | 5
Cc1ccc(NS(=O)(=O)c2cc(C(=O)Nc3cccc(N(C)S(C)(=O)=O)c3)ccc2C)c(C)c1 | 19% | 59 | -22% | 43*
COc1cc(NC(=O)C(CC(C)C)N2Cc3ccccc3C2=O)cc(OC)c1 (configuration not stated) | nt | nt | 6% | -15
CC(C)C(=O)Nc1nnc2n1CCS2 | nt | nt | -10% | 1
COc1ccc2c(c1)CC/C(=C/c1ccccn1)C2=O | ? | -24 | -11% | -9
CC(C)C[C@H](NC(=O)c1nc[nH]c1C(=O)NCC(=O)OC(C)(C)C)C(=O)OC(C)(C)C | ? | 5 | -15% | 8
CCOC(=O)c1nnc(-c2cccs2)nc1Oc1ccc(Cl)cc1 | 0% | -67* | -35% | 1
